# Screening data (PubChem BioAssay)
# Hits are enriched below; roughly 7.4% of the tested compounds scored in any of these assays.
# Rab9 prom act: qHTS Assay for Rab9 Promoter Activators; Huh7 Rab9 promoter-luciferase reporter, luminescence, 24 h; Potency, µM (series often up to 9.22 µM), for inactives: top-dose activation, negative = inhibition, actives largely listed as activators; actives 2.8% (n = 320,000); AID 485297, 2010; further: % of control where 0% means no effect; nearly all actives have a fitted effect of over 60% in size
#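 Cells were plated at 1500 per well in reduced-serum medium with 10% FBS and left 2 h. Compound in DMSO was then added for 24 h at 37 °C. Reporter signal was read by luminescence after 10 min with luciferase detection reagent.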
# NPC1 promoter act: qHTS Assay for NPC1 Promoter Activators; Potency, µM (top dose mostly 9.22 µM), inactives show at the top dose activation, hits mostly activators; actives 2.4% (n = 320,000); Huh7 NPC1 promoter luciferase reporter, 24 h; further: % of control where 0% means no effect; nearly all actives have a fitted effect of over 60% in size
#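 Huh7 cells stably carrying NPC1 promoter–luciferase, plated in Opti-MEM with 10% FBS for 2 h, were exposed to compound in DMSO for 24 h at 37 °C; luciferase reagent was added for 10 min and luminescence read.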
# SMN2 splice up: qHTS Assay for Enhancers of SMN2 Splice Variant Expression | HEK293 SMN2-luciferase splicing reporter, luminescence, 30-36 h | actives 2.8% (n = 210,000) | Potency, µM (titrated, usually from 46.1 µM), inactives show at the highest dose activity change, positive = activation, usual class: activators | AID 1458, 2008; further: % of control where 0% means no effect; nearly all actives have a fitted effect of over 55% in size
#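 qHTS luciferase splicing reporter: luminescence rises when SMN2 exon 7 is included in transfected HEK293 cells. Compound exposure lasted 30-36 h at 37C, with 4.5 mM final sodium butyrate as control, followed by a ONE-Glo read.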
# Luc counter: Counterscreen for Luciferase (Kinase-Glo TM) Inhibition | Luciferin 4-monooxygenase (Photuris pensylvanica), Q27757 | Kinase-Glo luciferase, ATP luminescence, 8 min | Potency, µM (doses to about 38.3 µM), for inactives: at the highest dose activity change, negative = inhibition, actives largely listed as inhibitors | actives 0.28% (n = 200,000) | AID 1379, 2008; further: on the % scale 0 is the no-effect control and ±100 the full control effect; nearly all actives have a fitted effect of over 60% in size
#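 Luminescence was the read-out, taken after 8-minute incubation at ambient temperature. Luciferase turned over luciferin with 10 uM ATP in imidazole pH 7.2 buffer containing KCl, MgCl2, Tween 20 and BSA.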
# FLuc counter: qHTS profiling assay for firefly luciferase inhibitor/activator using purifed enzyme and Km concentrations of substrates (counterscreen for miR-21 project); Luciferin 4-monooxygenase (Photinus pyralis), P08659; purified FLuc, Km substrates, luminescence inhibition; Potency, µM (doses to about 57.5 µM), for the others: top-dose activity change, negative = inhibition, actives largely listed as inhibitors; actives 6.9% (n = 360,000); AID 588342, 2011;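 further: plate controls were vehicle for no effect and reference inhibitor for full effect; nearly all actives have a fitted effect of over 55% in size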
# Target sequence (P08659 whole entry, looked up): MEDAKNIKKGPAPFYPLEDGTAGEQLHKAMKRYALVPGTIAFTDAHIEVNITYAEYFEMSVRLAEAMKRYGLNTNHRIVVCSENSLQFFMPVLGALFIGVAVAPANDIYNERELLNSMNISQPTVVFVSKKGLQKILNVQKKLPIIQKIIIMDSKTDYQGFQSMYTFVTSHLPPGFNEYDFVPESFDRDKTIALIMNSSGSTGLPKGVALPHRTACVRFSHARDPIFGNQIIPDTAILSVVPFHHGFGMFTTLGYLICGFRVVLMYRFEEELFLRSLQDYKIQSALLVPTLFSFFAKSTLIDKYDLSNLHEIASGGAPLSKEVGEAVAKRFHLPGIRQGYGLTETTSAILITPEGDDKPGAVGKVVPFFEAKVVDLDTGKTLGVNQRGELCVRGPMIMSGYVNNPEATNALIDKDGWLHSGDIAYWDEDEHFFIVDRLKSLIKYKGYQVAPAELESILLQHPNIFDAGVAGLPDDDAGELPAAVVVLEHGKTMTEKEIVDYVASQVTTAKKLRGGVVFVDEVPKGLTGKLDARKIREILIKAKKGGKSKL
#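 Purified P. pyralis luciferase, 10 nM final, with Km-level 10 uM D-luciferin and 10 uM ATP in 50 mM Tris acetate pH 7.5, 10 mM Mg acetate, 0.01% Tween-20, 0.05% BSA; 6-point qHTS titration about 60 µM downward; luminescence read.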
# ELG1 genotox: qHTS screen for small molecules that induce genotoxicity in human embryonic kidney (HEK293T) cells expressing luciferase-tagged ELG1. AID 504466, 2011. Potency, µM (top dose mostly 46 µM), for inactives: at the highest dose activity change, positive = activation, actives largely listed as activators. HEK293T ELG1-luciferase reporter, luminescence, 16 h. actives 1.3% (n = 330,000); further: % of control where 0% means no effect; nearly all actives have a fitted effect of over 60% in size
#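 Reporter readout depends on ELG1 protein level, which increases with genetic stress. After 16 hr compound exposure at 37 °C, luciferase activity was quantified using ONE-Glo.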
# The depositor's hits bear a star; u = inconclusive; x = no result given. The call rests on the fitted dose curve; in most records, active means well fitted curve in the direction sought with a large enough effect; inconclusive means small, poorly fitted or top-dose-only effect, or another doubt; inactive means no such curve, though single readings can be large; an effect the other way counts as inactive or inconclusive. Potency means the concentration at half of the fitted maximal effect.
SMILES,Rab9 prom act,NPC1 promoter act,SMN2 splice up,Luc counter,FLuc counter,ELG1 genotox
Cc1ccccc1OCC(=O)Nc1nnc(S(=O)(=O)N(C)c2ccccc2)s1,x,x,x,x,0.95µM*,x
CCOC(=O)Cc1csc(NC(=O)Nc2ccc(F)cc2)n1,-1%,4%,x,x,11µM*,-10%
CCc1nnc(NC(=O)CCN2C(=O)C3CCCCC3C2=O)s1 (stereo not drawn),9%,-4%,x,x,4%,13%
Cc1ccc2cc(CCNS(=O)(=O)c3ccc(Br)cc3)c(=O)[nH]c2c1C,-3%,-6%,x,x,0%,-4%
CN(CC(=O)Nc1ccc(F)c(F)c1F)C(=O)C1CCC1,0%,-8%,x,x,-3%,-1%
CCOc1ccc(-c2cc(CCCC(=O)NCCc3cc(OC)c(OC)c(OC)c3)no2)cc1,x,x,-17%,x,13µM*,x
O=C(Cc1ccc(Cl)cc1)Nc1ccc(S(=O)(=O)Nc2cnc3ccccc3n2)cc1,-3%,-3%,-8%,0%,-13%,-6%
COc1ccc(/C=C2\CC/C(=C\c3ccc(OC)cc3OC)C2=O)c(OC)c1,21%,14%,-27%,12%,u,u
O=C(Nc1cccnc1Cl)c1cc2ccccc2o1,1.3µM*,1.6µM*,x,x,5.4µM*,9.2µM*
CCC(CO)Oc1cc(NCc2ccc(C(F)(F)F)cc2)c2ncn(C(C)C)c2c1 (stereo not drawn),x,x,x,x,x,-2%
O=C(Cn1ccc(C(F)(F)F)n1)N/N=C/c1ccc2c(c1)OCO2,6%,23%,x,x,19µM*,u
CCN(CC)S(=O)(=O)c1ccc(OC)c(NC(=O)C(Cc2ccccc2)N2C(=O)c3ccccc3C2=O)c1 (stereo not drawn),4%,-1%,-6%,-3%,-1%,0%
Cc1c(C(=O)Nc2ccc(Oc3ccccc3)cc2)sc2nc3n(c(=O)c12)CCC3,0%,3%,-38%,-4%,u,-4%
CS(=O)(=O)Nc1cccc(C2=NN(C(=O)c3ccccc3Cl)C(c3ccccc3O)C2)c1 (stereo not drawn),-2%,-2%,u,16%,2%,0%
O=C(COC(=O)COc1ccc(Cl)cc1Br)NC1CC1,x,x,x,x,x,-3%
NN1C(=O)NC(c2ccccc2)(c2ccccc2)C1=O,1%,1%,x,0%,-1%,-21%
COc1ccc(N2CCN(S(=O)(=O)c3ccc(OC)c(-c4noc(C)n4)c3)CC2)cc1,x,x,x,x,3%,x
CCC(C)(O)c1[nH]c2ccc(C(=O)OC)cc2c1C (stereo not drawn),29%,24%,x,x,21µM*,19%
Clc1ccc(OCc2nc3ccccc3n2Cc2ccccc2)c(Cl)c1,x,x,4%,x,6µM*,x
CCn1nnnc1SCC(=O)Nc1ccc2c(c1)OCCO2,u,2.8µM*,11µM*,-2%,15µM*,u
O=C(O)CSc1nnc(-c2ccc3c(c2)OCO3)o1,-3%,-2%,-1%,-9%,u,1%
CC12CCC(C(=O)NCc3ccc4c(c3)OCO4)(C(=O)C1=O)C2(C)C (stereo not drawn),7%,7%,-22%,-1%,-1%,-2%
O=C(N/N=C/c1ccsc1)c1ccccn1,4.5µM*,2.8µM*,x,u,15µM*,u
COc1cccc(C(=O)OCC(=O)c2ccc(Br)s2)c1,0%,3%,x,x,7.6µM*,1%
NS(=O)(=O)c1ccc(NC(=O)c2csnn2)cc1,x,x,x,x,-13%,x
Cn1nnnc1SCC(=O)Nc1cc(S(=O)(=O)N2CCCCC2)ccc1Cl,x,x,x,x,x,1%
CCN1CCN(c2ccc(NC(=O)c3ccco3)cc2Cl)CC1,u,u,x,x,17µM*,u
